This passage reports inhibition of ligand binding results from PubChem BioAssay AID1211 (NMMLSC, 2008).

In the experiment the target is Estrogen receptor (Homo sapiens) (UniProt P03372). Briefly: displacement of fluorescent estrogen from ERalpha – cell-based, Cos7 ERalpha-GFP, flow cytometry, primary screen (AID 1211).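 Note: 0% = DMSO vehicle wells and 100% = no E2-Alexa633 signal left.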 To be noted: fluorescent ligand competition, stronger effect = higher value.

Activity calls are given as the source filed them. The rule behind the calls is not given here.

Estrogen receptor (Homo sapiens), sequence (P03372 whole entry, looked up): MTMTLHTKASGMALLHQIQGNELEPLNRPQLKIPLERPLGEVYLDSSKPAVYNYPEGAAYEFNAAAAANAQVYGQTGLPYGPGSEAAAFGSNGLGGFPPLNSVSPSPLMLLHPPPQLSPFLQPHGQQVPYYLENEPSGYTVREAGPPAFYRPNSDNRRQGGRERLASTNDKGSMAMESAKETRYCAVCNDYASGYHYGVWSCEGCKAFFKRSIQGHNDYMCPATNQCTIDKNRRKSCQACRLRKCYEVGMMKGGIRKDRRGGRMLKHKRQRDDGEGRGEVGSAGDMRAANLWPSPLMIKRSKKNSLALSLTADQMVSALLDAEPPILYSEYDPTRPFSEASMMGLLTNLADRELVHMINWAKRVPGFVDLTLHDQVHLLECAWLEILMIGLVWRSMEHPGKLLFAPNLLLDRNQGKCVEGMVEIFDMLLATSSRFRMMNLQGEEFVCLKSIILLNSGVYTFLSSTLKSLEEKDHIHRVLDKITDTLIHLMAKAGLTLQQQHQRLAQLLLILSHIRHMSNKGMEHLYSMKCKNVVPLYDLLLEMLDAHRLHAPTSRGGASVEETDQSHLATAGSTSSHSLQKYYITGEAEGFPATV

On to `Nc1ccc2oc(-c3ccc4nc[nH]c4c3)nc2c1`, for which the inhibition of ligand binding reads like this: (at 10 µM) 31% (inactive); (binding inhibition, at 0.1 µM) 55%.

On to `CCOC(=O)c1ccc(NC(=O)CSc2nc(C)cc(=O)[nH]2)cc1`, for which the inhibition of ligand binding by setting is: (at 10 µM) 49% (inactive); (binding inhibition, at 0.1 µM) 21%.

Consider `C/C(N)=C(/C#N)C(=O)CSc1nnc(Nc2cccc(C)c2C)s1`, for which the inhibition of ligand binding reads like this: (at 10 µM) 32% (inactive); (binding inhibition, at 0.1 µM) 16%.

Take `O=C(Nc1nccs1)c1ccc2nccnc2c1`: the inhibition of ligand binding is 33% (inactive) (at 10 µM) and 24% (binding inhibition, at 0.1 µM).

Turning to `CCn1c(=NC(=O)c2ccc(N3C(=O)CCC3=O)cc2)sc2c(OC)ccc(OC)c21`, the inhibition of ligand binding by setting is: (at 10 µM) 66% (active); (binding inhibition, at 0.1 µM) 32%.

Regarding `O=C(Cc1coc2cc3c(cc12)CCC3)OCc1cc(=O)n2c(n1)sc1ccccc12`, the inhibition of ligand binding is, setting by setting: (at 10 µM) 31% (inactive); (binding inhibition, at 0.1 µM) 9%.

For `O=c1cc(O)c2c(=O)n(-c3ccccc3)c3c(c2o1)CCCCCC3`, the inhibition of ligand binding by setting is: (at 10 µM) 31% (inactive); (binding inhibition, at 0.1 µM) 1%.

In the case of `COc1ccc(C2Nc3ccccc3C(=O)N2c2ccccc2)cc1Cn1cc([N+](=O)[O-])cn1` (configuration not stated), the inhibition of ligand binding reads like this: (at 10 µM) 29% (inactive); (binding inhibition, at 0.1 µM) 12%.

On to `C[C@]12CC[C@@H]3c4ccc(O)cc4[C@@H](O)C[C@H]3[C@@H]1CC[C@@H]2O`, for which the inhibition of ligand binding runs as follows: (at 10 µM) 64% (active); (binding inhibition, at 0.1 µM) 78%.

For `CCOC(=O)c1c(C)oc2c1c(C=NC1CCS(=O)(=O)C1)c(O)c1ccccc12` (configuration not stated), the inhibition of ligand binding (at 10 µM) is 29% (inactive) and the inhibition of ligand binding (binding inhibition, at 0.1 µM) was 43%.

Regarding `O=C(O)c1ccc2c(c1)-c1nc3ccccc3n1C2=O`, the inhibition of ligand binding by setting is: (at 10 µM) 32% (inactive); (binding inhibition, at 0.1 µM) 5%.

As for `CCOc1cc(C2CC(=O)c3c(ccc4ccccc34)N2)ccc1O` (configuration not stated), the inhibition of ligand binding (at 10 µM) is 32% (inactive) and the inhibition of ligand binding (binding inhibition, at 0.1 µM) amounted to 23%.

`O=C(NCCN1CCOCC1)c1cnn2c(-c3ccccc3)cc(-c3ccccc3)nc12`: the inhibition of ligand binding is, setting by setting: (at 10 µM) 0% (inactive); (binding inhibition, at 0.1 µM) 8%.

Take `COc1cc(CCC(=O)OCC(=O)Nc2ncc(Cl)cc2Cl)cc(OC)c1OC`: the inhibition of ligand binding by setting is: (at 10 µM) 3% (inactive); (binding inhibition, at 0.1 µM) 27%.

With `COc1cc(-c2nc3ccc4ccccc4c3c3c2CCC3)ccc1O`, the inhibition of ligand binding is 46% (active) (at 10 µM) and 87% (binding inhibition, at 0.1 µM).

Consider `O=c1oc2ccccc2n1CCn1c2ccccc2c2nc3ccccc3nc21`, for which the inhibition of ligand binding is, setting by setting: (at 10 µM) 27% (inactive); (binding inhibition, at 0.1 µM) 28%.

With `NC(=O)c1ccsc1NC(=O)COC(=O)Cc1ccsc1`, the inhibition of ligand binding by setting is: (at 10 µM) 37% (inactive); (binding inhibition, at 0.1 µM) 29%.

As to `CCSc1nnc(NC(=O)C2Cc3ccccc3CN2C(=O)c2ccco2)s1` (configuration not stated), the inhibition of ligand binding (at 10 µM) was 26% (inactive) and the inhibition of ligand binding (binding inhibition, at 0.1 µM) stood at 44%.

In the case of `Cc1ccc(C(=O)CSC2=C(C#N)C(c3ccco3)CC(=O)N2)c(C)c1` (configuration not stated), the inhibition of ligand binding (at 10 µM) is 49% (inactive) and the inhibition of ligand binding (binding inhibition, at 0.1 µM) was 53%.

`c1ccc(-c2nnc3sc(Cc4cccs4)nn23)cc1`: the inhibition of ligand binding by setting is: (at 10 µM) 28% (inactive); (binding inhibition, at 0.1 µM) 13%.

In the case of `COCc1cc(=O)n2c(-c3ccc(C)cc3)n[nH]c2n1`, the inhibition of ligand binding was 40% (inactive) (at 10 µM) and 62% (binding inhibition, at 0.1 µM).

Regarding `COc1ccc2c(c1)c(=O)oc1cc(OCC(=O)NC3CCCCC3)ccc12`, the inhibition of ligand binding reads like this: (at 10 µM) 60% (inactive); (binding inhibition, at 0.1 µM) 60%.

In the case of `COCCOC(=O)c1[nH]c2c(c1C)C(=O)CC(c1ccco1)C2` (configuration not stated), the inhibition of ligand binding by setting is: (at 10 µM) 2% (inactive); (binding inhibition, at 0.1 µM) 8%.

Consider `CCCNCC1COc2ccccc2O1` (configuration not stated), for which the inhibition of ligand binding runs as follows: (at 10 µM) 2% (inactive); (binding inhibition, at 0.1 µM) 21%.

Take `CCN1CCc2nc(NC(=O)Cc3ccc4c(c3)OCCO4)sc2C1`: the inhibition of ligand binding was 36% (inactive) (at 10 µM) and 31% (binding inhibition, at 0.1 µM).

Regarding `C/C(N)=C(/C#N)C(=O)CSc1nnnn1-c1ccc(C)cc1`, the inhibition of ligand binding is, setting by setting: (at 10 µM) 9% (inactive); (binding inhibition, at 0.1 µM) 14%.

Turning to `NC(=O)c1oc2ccccc2c1NC(=O)c1nc2ccccc2s1`, the inhibition of ligand binding is 43% (inactive) (at 10 µM) and 4% (binding inhibition, at 0.1 µM).

For `Cc1cc(C)nc(NC(=O)CSc2nn(C)c(=S)s2)n1`, the inhibition of ligand binding runs as follows: (at 10 µM) 23% (inactive); (binding inhibition, at 0.1 µM) 34%.

As to `Cc1nn(-c2ccccc2)c(C)c1NC(=O)Cc1cccs1`, the inhibition of ligand binding reads like this: (at 10 µM) 11% (inactive); (binding inhibition, at 0.1 µM) 35%.

As for `COc1ccc(C(Nc2ccccn2)c2oc(CO)cc(=O)c2O)cc1` (configuration not stated), the inhibition of ligand binding reads like this: (at 10 µM) 32% (inactive); (binding inhibition, at 0.1 µM) 22%.

Regarding `COc1ccc2c(c1)c(=O)oc1cc3oc(C)c(C)c3cc12`, the inhibition of ligand binding is 3% (inactive) (at 10 µM) and 16% (binding inhibition, at 0.1 µM).

For the compound `COc1ccc(NC(=O)C(c2ccccc2)N(C)C(=O)c2ccc(=O)[nH]c2)cc1` (configuration not stated), the inhibition of ligand binding (at 10 µM) is 49% (active) and the inhibition of ligand binding (binding inhibition, at 0.1 µM) came out at 86%.

Regarding `CCCCn1c(=O)[nH]c2nc3cc(N)ccc3nc2c1=O`, the inhibition of ligand binding is 4% (inactive) (at 10 µM) and 1% (binding inhibition, at 0.1 µM).

As for `O=S(=O)(NCc1csc(-c2cccnc2)n1)c1ccc(Cl)s1`, the inhibition of ligand binding is, setting by setting: (at 10 µM) 45% (inactive); (binding inhibition, at 0.1 µM) 6%.

In the case of `C1CCC(c2nn3c(-c4n[nH]c5c4CCC5)nnc3s2)CC1`, the inhibition of ligand binding was 20% (inactive) (at 10 µM) and 5% (binding inhibition, at 0.1 µM).

In the case of `CCC(Sc1ncnc2sc(C)c(C)c12)C(=O)OC` (configuration not stated), the inhibition of ligand binding by setting is: (at 10 µM) 38% (inactive); (binding inhibition, at 0.1 µM) 30%.

Consider `Nc1ncnc2c1ncn2C1CCC(CO)C(O)C1` (configuration not stated), for which the inhibition of ligand binding by setting is: (at 10 µM) 0% (inactive); (binding inhibition, at 0.1 µM) 10%.

Consider `COc1cc(NC(=O)c2cccs2)c(C(=O)OCC(=O)NCc2ccco2)cc1OC`, for which the inhibition of ligand binding was 22% (inactive) (at 10 µM) and 20% (binding inhibition, at 0.1 µM).

For `Oc1ccccc1N=Nc1nc(-c2ccccc2)c(-c2ccccc2)[nH]1`, the inhibition of ligand binding by setting is: (at 10 µM) 52% (inactive); (binding inhibition, at 0.1 µM) 27%.

Turning to `O=S(=O)(/N=C(/Sc1ccccc1)c1ccccc1)c1ccccc1`, the inhibition of ligand binding runs as follows: (at 10 µM) 0% (inactive); (binding inhibition, at 0.1 µM) 24%.

With `Cc1cc(C(=O)O)ccc1-n1c(C)ccc1C`, the inhibition of ligand binding was 43% (inactive) (at 10 µM) and 58% (binding inhibition, at 0.1 µM).
